Compounds with a hit are over-represented: about 9.3% of the library has one in this group of screens.
Sm TGR block – qHTS Assay for the Inhibitors of Schistosoma Mansoni Peroxiredoxins; purified TGR, DTNB reduction, TNB absorbance 405 nm; Potency, µM (top dose mostly 114 µM), actives largely listed as inhibitors; AID 485364, 2010; Schistosoma mansoni thioredoxin glutathione reductase (TGR), Q962Y6; 360,000 compounds, 3% hits; also: nearly all actives have a fitted effect of over 60% in size
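First, TGR (20 nM dispensed) and NADPH were mixed with compound. Second, a 15 min room-temperature incubation followed. Third, further NADPH and then DTNB were added to start the reaction. Finally, TNB absorbance was monitored kinetically.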
FMDV antiviral – High Throughput Screening for Foot and Mouth Disease Virus Antivirals; FMDV antiviral cell-based qHTS; Potency, µM (highest dose often 57.9 µM), most hits filed as inhibitors; 410,000 compounds, 1.2% hits; calls by dose curve; tested in HEK293T cells; also: read-out not given here; nearly all actives have a fitted effect of over 45% in size
HCMV antiviral – qHTS Assay for inhibitors of the human cytomegalovirus (HCMV); 410,000 compounds, 4.5% hits; activity change, negative = inhibition, % at 57.5 µM; AID 1259415, 2018; HFF cells, HCMV-luciferase reporter, 72 h; active compounds read low; in the data active = activity change below about -60%; inconclusive = no clear call, values can overlap the other calls; inactive = above about -39%
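Screen run at 2 compound doses on HFFs infected with reporter HCMV, MOI 1 PFU/cell. Luciferase activity from cell lysates at 72 h post infection gave inhibition relative to buffer-only and Salinomycin wells.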
Vaccinia Venus – qHTS for Stage-Specific Inhibitors of Vaccinia Orthopoxvirus: Venus Reporter Primary qHTS; AID 720580, 2013; Vaccinia virus Venus reporter expression, fluorescence; 330,000 compounds, 0.46% hits; Potency, µM (series often up to 36.5 µM), usual class: inhibitors; calls by dose curve; tested in A549 cells; also: nearly all actives have a fitted effect of over 30% in size
VACV mCherry inh – qHTS for Stage-Specific Inhibitors of Vaccinia Orthopoxvirus: mCherry Reporter Primary qHTS. Vaccinia virus mCherry reporter infection, fluorescence. Potency, µM (doses to about 36.5 µM), actives largely listed as inhibitors. 310,000 compounds, 0.63% hits. AID 720579, 2013; calls by dose curve; tested in A549 cells; also: nearly all actives have a fitted effect of over 35% in size
HCV inhibitor – qHTS Assay for Inhibitors of Hepatitis C Virus (HCV); Huh7.5.1 HCVcc-Cre infection, luciferase reporter, 44 h; Potency, µM (titrated, usually from 41.8 µM), most hits filed as inhibitors; 340,000 compounds, 3.4% hits; AID 651820, 2012
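A cell-based infection assay in which seeded cells (1,000 per well) receive test compound after 4 h, are inoculated with HCVcc-Cre at approximately 0.5 moi, and are incubated 44 h before luminescence detection.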
A number is an active result; i = inactive; ? = inconclusive; nt = no result given; ! = a repeat was not active; [ ] = dose if it differs, or a comment. Unless noted, calls follow the shape of the dose curve; as a rule, active = well fitted curve in the direction sought with a large enough effect; inconclusive = small, poorly fitted or top-dose-only effect, or another doubt; inactive = no such curve, though single readings can be large; an effect the other way counts as inactive or inconclusive.

SMILES	Sm TGR block	FMDV antiviral	HCMV antiviral	Vaccinia Venus	VACV mCherry inh	HCV inhibitor
Cc1ccc(OCc2ccc(C(=O)Nc3c(C)nn(Cc4c(F)c(F)c(F)c(F)c4F)c3C)o2)c([N+](=O)[O-])c1	i	?	i	nt	nt	16µM
COc1ccc(O)c(/C=N/NC(=O)c2cccc(N3CCCC3=O)c2)c1	i	i	i	i	2.5µM	?
COCCn1c(C)cc(C(=O)COC(=O)c2ccc[nH]c2=O)c1C	i	?	-64.6	i	i	i
COC(=O)c1sc2cccc(F)c2c1S(=O)(=O)NCc1ccc(F)cc1	i	i	i	i	i	nt
COc1ccc(CCNC(=O)c2cc3c(=O)n4ccccc4nc3n(CCN3CCOCC3)c2=N)cc1	i	i	i	i	i	?
O=C1NC(=Nc2cccc(O)c2)S/C1=C\c1cccc([N+](=O)[O-])c1	i	i	-69	i	i	i
Cc1ccc(-c2c3c(nc4sc(C(N)=O)c(N)c24)CCC3)cc1	i	i	-87	i	nt	?
Nc1nc2ccccc2n1/N=C/c1ccc(-c2ccccc2)o1	i	i	i	i	i	?
COC(=O)C1=C(c2ccc(OC(F)(F)F)cc2)C[C@@H]2CC[C@H]1N2C(=O)N1CCC(O)CC1	i	?	i	i	i	?
CN(C(=O)c1ccc(NC(=O)Cc2cccc(NC(=O)C3CCN(C(=O)C4CCC4)CC3)c2)cc1)C1CCCC1	i	i	i	i	i	i
CCCOC(=O)c1cccc(NC(=O)c2cccnc2)c1	i[11.4 µM]	i	i	nt	nt	?
COc1ccccc1-c1cc(C(F)(F)F)nc(S(=O)(=O)CCCC(=O)Nc2cccnc2Cl)n1	?	14.1µM	-90.1	?	?	?
CCOc1ccc(-n2cc(-c3ccccc3)c3c(NCc4ccc(F)cc4)ncnc32)cc1	79µM	i	i	i	i	nt
C[C@@H]1O[C@@H](O[C@H]2C[C@@H](O)[C@]3(CO)[C@@H]4C(CC[C@]3(O)C2)[C@@]2(O)CC[C@H](C3COC(=O)C3)[C@@]2(C)C[C@H]4O)[C@H](O)[C@H](O)[C@H]1O (some centres undefined)	i	?	-99	1.8µM	?	?
Cc1c(N=Cc2ccc(Cl)o2)c(=O)n(-c2ccccc2)n1C	22µM	i	i	i	i	i
Cc1cccc(C)c1NC(=O)CN1CCNCC1	i	i	i	i	nt	i
O=C(CSc1nnc(-c2ccco2)o1)c1ccc(F)c(F)c1	i	i	i	nt	nt	i
COc1ccc(S(=O)(=O)N2CCN(CC(=O)Nc3cc(OC)cc(OC)c3)CC2)cc1	i	i	i	i	i	i
COc1cc(/C=C2/SC(=Nc3ccc(O)cc3)NC2=O)ccc1O	i	i	-77	i	13µM	?
COc1ccccc1CNC(=O)COC(=O)c1cc([N+](=O)[O-])ccc1N1CCOCC1	i	i	i	i	i	?
CCOC(=O)c1ccc(N2C(=O)CC(N3CCC(O)(c4ccc(Br)cc4)CC3)C2=O)cc1 (centres undefined)	50µM	?	i	i	nt	i
Cc1cccc(-n2cnc3c(c2=O)c2nc4ccccc4nc2n3Cc2ccco2)c1	2.8µM	i	i	i	nt	?
COc1cccc(N(C(=O)Cn2nnc(-c3ccc(C)cc3)n2)C(C(=O)NC(C)(C)C)c2c[nH]c3ccccc23)c1 (centres undefined)	i	i	-66	nt	nt	?
Nc1nc(Cl)cc(Sc2ccc(F)cc2)n1	i	i	i	i	nt	i
CN1CCN(C(=O)c2ccc(Oc3ccc([N+](=O)[O-])cc3)cc2)CC1	i	i	i	i	i	i
SMILES	Sm TGR block	FMDV antiviral	HCMV antiviral	Vaccinia Venus	VACV mCherry inh	HCV inhibitor
Cc1ccc(S(=O)(=O)NN=C2CC(C)(C)OC2(C)C)cc1	nt	i	i	i	i	nt
CN(C)c1nc(-c2ccccn2)nnc1-c1ccccc1	i	i	-103	?	8.9µM	?
COc1ccc(-c2csc3ncnc(Sc4nnnn4C)c23)cc1	nt	?	-92.4	nt	nt	nt
COCc1c(C(=O)N2CCC(N3CCCCC3)CC2)cnn1-c1ncc(C)c(-c2cccs2)n1	nt	i	nt	i	i	nt
CC(=O)Oc1ccccc1C(=O)NC(C)CCc1ccccc1 (centres undefined)	i	25µM	i	i	i	?
N#C/C(=N\Nc1ccccc1Cl)C(=O)c1ccccc1	i	i	i	i	i	i
Cc1oc(-c2ccc(Cl)cc2)nc1CS(=O)CC(=O)NC1CCCC1 (centres undefined)	8.9µM	i	i	i	i	i
Cc1ccc(-c2c[n+](CC(=O)Nc3ccc(C)cc3C)c3n2CCC3)cc1	i	i	-71	i[7.34 µM]	i[7.34 µM]	i
Cc1ccc(NC(=O)CN(C)C(=O)Cn2nnc(-c3ccccc3C)n2)cc1	nt	i	i	i	i	i
CC1=CC2OC3CC4OC(=O)C=CC=CC(C(C)O)OCC(O)C5(C)OC5C(=O)OCC2(CC1O)C4(C)C31CO1 (centres undefined)	nt	nt	-98	nt	nt	nt
O=C(Cc1ccc(Br)cc1)Nc1cccc(S(=O)(=O)N2CCOCC2)c1	i	i	i	nt	nt	i
CC(=O)Nc1ccccc1OCC(=O)N(Cc1ccccc1)C(C)C	i	?	-77.4	i	i	15.8µM
Cc1ccc(CCNC(=O)Cn2nc(-c3ccc(C)cc3)ccc2=O)cc1	i	i	?	i	i	nt
O=C(CSc1nc2scc(-c3ccco3)c2c(=O)n1-c1ccccc1)NCC1CCCO1 (centres undefined)	3.2µM	i	i	nt	nt	i
Cc1cc(=O)c2cc(Br)ccc2n1CC(=O)NCc1ccccc1	i	i	i	nt	nt	12.6µM
CC(NC(=O)c1ccc(F)cc1)C(c1cccs1)N1CCN(C)CC1 (centres undefined)	i	i	i	i	i	i
Cc1onc(-c2ccccc2)c1C(=O)c1c[nH]c(C(=O)NCc2ccccn2)c1	i	?	?	i	i	10µM
CCN(CCCNC(=O)C1CCC(=O)N1Cc1ccc(F)cc1)c1cccc(C)c1 (centres undefined)	i	i	i	i	i[1.46 µM]	i
CCOC(=O)C(Cc1ccccc1)C1(C)Oc2ccccc2O1 (centres undefined)	nt	i	?	i	i	nt
Cc1ccc(C(=O)N2N=C(c3ccc(Br)cc3)CC2c2ccccc2O)cc1 (centres undefined)	i	i	-62	?	i	?
Cc1ccc(S(=O)(=O)c2cc(O)ccc2O)cc1C	4µM	i	i	i	i	i
COCCNC(=O)CS(=O)Cc1nc(-c2ccccc2C)oc1C (centres undefined)	39.8µM	i	i	i	i	i
c1ccc(COc2cncc(-c3cccnc3)c2)cc1	i	i	i	i	i	?
COc1cc2[nH]c3c(Cl)ncnc3c2cc1OC	i	i	i	i	i	i
CNC(=O)/C(=C\c1ccc2c(c1)OCO2)NC(=O)c1ccc(Br)cc1	i	i	-60	i	i	i
CCC(C(=O)Nc1c(C)cc(C)cc1C)N1CCCCCC1 (centres undefined)	i	i	i	nt	nt	i
COc1cc(OC)c(OC)cc1/C=N/N(C)c1ccccc1	i	i	i	i	nt	8.9µM
